SW480 rerep – inducers of DNA re-replication in SW480 colon cancer cells. SW480 DNA re-replication, Hoechst DNA content imaging, 48 h. Potency, µM (highest dose often 46.1 µM), for the others: at the top dose re-replication activation, most hits filed as activators. 340,000 compounds, 1.8% hits; also: % of control where 0% means no effect; nearly all actives have a fitted effect of over 55% in size
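Cells (250 per well) received 23 nL compound or DMSO by pin tool and were kept 48 hr at 37 C, 5% CO2. Nuclei were then stained with Hoechst for 40 min and scanned for DNA content.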
ELG1 repair inh – inhibitors of ELG1-dependent DNA repair in HEK293T cells | HEK293T ELG1-luciferase reporter, luminescence, 16 h; DNA damage induced by 5-fluorouridine | Potency, µM (top dose mostly 46.1 µM), inactives show top-dose activity change, negative = inhibition, most hits filed as inhibitors | 330,000 compounds, 2.3% hits; also: % is scaled to controls: 0 for no effect and ±100 for the full control effect; nearly all actives have a fitted effect of over 55% in size
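5-Fluorouridine DNA damage + compound/DMSO, 2,000 cells/well, 16 h, 37 °C/5% CO2. ONE-Glo, 30 min RT, luminescence. Readout = decrease in reporter signal.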
MCF10A rerep – inducers of DNA re-replication in MCF 10A breast cells | MCF 10A DNA re-replication, Hoechst nuclear intensity, 48 h | Potency, µM (titrated, usually from 46.1 µM), for inactives: top-dose activity, positive = re-replication, actives largely listed as activators | 350,000 compounds, 2.9% hits | AID 624296; also: % of control where 0% means no effect; nearly all actives have a fitted effect of over 50% in size
KB-V1 MDR tox – kills drug-selected multidrug resistant KB-V1 cells; KB-V1 MDR cells viability, CellTiter-Glo, 72 h; Potency, µM (top dose mostly 46.1 µM), most hits filed as cytotoxic; 400,000 compounds, 3.4% hits; AID 1347076; also: % is scaled to controls: 0 for no effect and ±100 for the full control effect; nearly all actives have a fitted effect of over 60% in size
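qHTS viability screen in drug-selected KB-V1 MDR cells: 72 h compound treatment at 37 degrees C, ATP luminescence end point.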
KB-3-1 cytotox – KB-3-1 parental cell cytotoxicity. KB-3-1 viability, CellTiter-Glo ATP luminescence, 72 h. Potency, µM (top dose mostly 46.1 µM), hits mostly cytotoxic. 400,000 compounds, 1.4% hits. AID 1347075; also: % is scaled to controls: 0 for no effect and ±100 for the full control effect; nearly all actives have a fitted effect of over 60% in size
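Luminescent ATP read-out (CellTiter-Glo) measures survival of drug-naive KB-3-1 cells after 72 h compound exposure at 37 °C. Titration series was screened from lowest to highest concentration, with DMSO vehicle plates as background controls.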
The depositor's hits bear a star; i = inactive; u = inconclusive; x = no result shown; ! = not confirmed by another sample; [ ] = remark or other dose. This is a sample that favours compounds with a hit; in the whole collection about 8.2% have one here. Calls follow the shape of the dose curve; as a rule, active = well fitted curve in the direction sought with a large enough effect; inconclusive = small, poorly fitted or top-dose-only effect, or another doubt; inactive = no such curve, though single readings can be large; an effect the other way counts as inactive or inconclusive. Potency is read from the fitted curve at half-maximal effect.

SMILES	SW480 rerep	ELG1 repair inh	MCF10A rerep	KB-V1 MDR tox	KB-3-1 cytotox
CCN(CC)CCNC(=O)c1cn(CC)c2cc(N3CCN(C(=O)c4ccco4)CC3)c(F)cc2c1=O	0%	u	1%	i	i
CCOC(=O)Cn1c2ccc(OC)cc2c2nc3ccccc3nc21	-3%	10%	6%	i	i
CCCOCc1ccc(O)c2ncccc12	5.8µM*	7.3µM*	18%	u	u
COc1ccc(CNCCC(c2ccc(OC(C)C)cc2)C(C)C)cc1OC (stereo not drawn)	u	-8%	u	5.2µM*	u
O=S(=O)(Nc1ccc(O)c(Sc2nc3ccccc3s2)c1)c1ccc(F)cc1	-2%	-22%	u	i	i
O=C(Nc1ccnn1C1CCN(C2CCCCC2)CC1)c1ccccc1	-7%	4%	13%	i	i
O=C(O)c1cccc(N2C(=O)c3ccc(C(=O)c4cccc([N+](=O)[O-])c4)cc3C2=O)c1	-5%	3%	2%	i	i
O=C(O)c1ccc(-c2ccc(/C=C3\NC(=O)N(Cc4ccc(Cl)cc4)C3=O)o2)cc1	10µM*	-6%	2.1µM*	i	i
CC(=O)NC(CC(=O)Nc1ccc(S(=O)(=O)NC2=NCCCCC2)cc1)c1ccccc1 (stereo not drawn)	-3%	18%	0%	i	i
COc1cc(C(=O)Oc2ccccc2/C=N/NC(=O)c2ccc(Cl)cc2)cc(OC)c1OC	u	6%	u	u	5.2µM*
CO/N=C\CC(=O)Nc1ccc(Oc2ccccc2)cc1	5.2µM*	3%	u	u	8.2µM*
Cc1ccc(SCC(=O)OCC(=O)NC(C)c2ccc(F)cc2)cc1 (stereo not drawn)	-5%	5%	0%	i	i
CC(=O)NC(CC(=O)NCCc1ccccc1)c1ccccc1 (stereo not drawn)	0%	14%	-45%	i	i
COc1cc2c(cc1N)-c1ccc(N)cc1C2=O	x	x	x	i	i
O=S(=O)(NCc1ccccc1)c1ccc(-c2cnc(C3CC3)o2)cc1	-10%	u	u	15µM*!	18µM*!
CCOC(=O)c1ccc(-c2ccc3ncnc(NCc4cccs4)c3c2)o1	x	x	x	i	u
COc1ccc(COCC(O)CN2CCN(S(=O)(=O)c3ccc(C(C)C)cc3)CC2)cc1 (stereo not drawn)	-7%	13µM*	4%	u	i
O=C(C=Cc1ccc2c(c1)OCO2)C1CC1	x	x	x	i	i
Cc1cc(C)n2nc(CC#N)c(C#N)c2n1	2%	20%	1%	u	i
COC(=O)c1cnn(-c2ccc(C(=O)Nc3cccc(C(C)=O)c3)cc2)c1N	x	x	x	u	i
Cc1cc(C)n(-c2ccc(C(=O)Nc3cccc(S(=O)(=O)N(C)C)c3)cc2)n1	-11%	9.2µM*	10%	u	u
COc1ccc(Cl)cc1NC(=O)c1sc2nc(C)nc(N3CCOCC3)c2c1C	-14%	2%	9%	i	i
COc1cc2c(cc1OC)C(C)N(C(=O)c1cccs1)CC2 (stereo not drawn)	13%	u	17%	u	i
Cc1cccc(NC(=O)c2ccccc2SCc2ccc(F)cc2)n1	7%	-18%	6%	21µM*	i
COC(=O)[C@@]12CCCN1[C@H](c1ccc(-c3ccc(OC)cc3)cc1)[C@@H]1C(=O)N(C)C(=O)[C@@H]12	u	-29%	1%	i	u
SMILES	SW480 rerep	ELG1 repair inh	MCF10A rerep	KB-V1 MDR tox	KB-3-1 cytotox
Cc1ccccc1CSCC(=O)Nc1c(C)n(C)n(-c2ccccc2)c1=O	-9%	0%	2%	18µM*	i
O=C(Nc1nccs1)c1ccc(Cl)c(S(=O)(=O)N2CCOCC2)c1	-6%[9.22 µM]	21µM*	4%	i	i
O=C(N/N=C/c1cc(Br)c(O)c(Br)c1O)c1ccc2c(c1)OCCO2	u	-7%	19%	u	u
Nc1ncnc(N2CCOCC2)c1N	21µM*	7%	1%	i	i
O=C(Nc1ccc(N2CCOCC2)cc1)c1ccc(S(=O)(=O)NCc2ccco2)cc1	-8%	28%	-1%	i	i
COc1ccc(OC)c(-c2csc(N(Cc3ccco3)C(=O)c3ccco3)n2)c1	1%	18µM*	u	i	i
CCOC(=O)c1ccccc1NC(=O)CCc1c(C)nc2ncnn2c1C	x	x	x	i	i
O=C(/C=C/c1ccccc1)Nc1ccc(CN2CCOCC2)cc1	-7%	u	2%	i	i
CCOC(=O)[C@]12CCC=C1N(Cc1cccc3ccccc13)C(=O)[C@H](CC(=O)NCCCOC)C2	x	x	x	i	i
CCc1nnc(NC(=O)c2oc3cc(C)c(C)cc3c2C)s1	0.52µM*	u	5%	i	u
CSc1ccccc1C(=O)OCC(=O)Nc1cccnc1Cl	-5%	u	-3%	i	i
Cc1cc(C)cc(NC(=S)NCCSc2ccc(Cl)cc2)c1	0%	-2%	21µM*	i	i
CC(=O)N1c2ccc(S(=O)(=O)N3CCCC(C(=O)N4CCC(C)CC4)C3)cc2CC1C (stereo not drawn)	-7%	-8%	-1%	21µM*	i
